Source: PubChem BioAssay (EPA / NIEHS)
Active and inactive are the calls of the source. How the source made its calls: active means hit-call score of the fitted dose curve at least 0.9, where 1 is the maximum; inactive means score below 0.9.

Assay: Tanguay_ZF_120hpf_MORT: Oregon State University Tanguay Lab 120 Hour Post-fertilization zebrafish Assay for Mortality (AID 2284399)
Procedure: Tanguay_ZF_120hpf is a whole embryo, multiplexed endpoint assay using zebrafish larvae exposed for 120 hours post fertilization on a 96-well plate.Tanguay_ZF_120hpf_MORT is one of one assay component(s) measured or calculated from the Tanguay_ZF_120hpf assay. It is designed to make measurements of zebrafish development as detected with brightfield microscopy of developing zebrafish embryos.Data from the assay component Tanguay_ZF_120hpf_MORT was analyzed into 1 assay endpoints. This assay endpoint, Tanguay_ZF_120hpf_MORT, was analyzed in the positive analysis fitting direction relative to DMSO as the negative control and baseline of activity. Using a type of viability reporter, gain-of-signal activity can be used to understand changes in developmentals as they relate to the whole embryo. To generalize the intended target to other relatable targets, this assay endpoint is annotated to the zebrafish development intended target family, where the subfamily is embryonic mortality.
Zebrafish husbandry: Tropical 5D wild-type adult zebrafish were housed in at an approximate density of 1000 per 100 gallon tank at the Sinnhuber Aquatic Research Laboratory, Oregon State University, Corvallis, OR. Each tank was kept at standard laboratory conditions of 28C on a 14-h light/10-h dark photoperiod in fish water consisting of reverse osmosis water supplemented with a commercially available salt (Instant Ocean). Spawning funnels were placed into the tanks the night prior, and embryos were collected and staged. To increase bioavailability, the chorion was enzymatically removed using pronase (63.6mg/ml, >/= 3.5U/mg, Sigma-Aldrich: P5147) at 4 hours post fertilization (hpf) using a custom automated dechorionator.Chemical exposures: Six hpf dechorionated embryos were placed 1 embryo per well in a 96-well plate prefilled with 90 ul of EM using automated embryo placement systems (AEPS). Ten microliters of each row of dilution plate 2 was added to 2 exposure plates. The final DMSO concentration used was 0.64% (vol/vol). Thirty-two embryos were also exposed to 5uM trimethyltin chloride (positive control). Plates were sealed to prevent evaporation and foil covered to reduce light exposure and kept in a 28C incubator. Embryos were statically exposed until 120 hpf. At 24 hpf, embryos were assessed for photomotor response using a custom photomotor response analysis tool (PRAT) and for developmental toxicity endpoints (MO24: mortality at 24 hpf, DP: developmental progression, SM: spontaneous movement, and NC: notochord distortion). At 120 hpf, locomotor activity was measured using Viewpoint Zebralab and assessed for 13 endpoints. Zebrafish acquisition and analysis program (ZAAP), a custom program designed to inventory, acquire, and manage zebrafish data, was used to collect developmental endpoints as either present or absent (i.e., binary responses were recorded). If mortality occurred for an embryo (at either 24 or 120 hpf), the non-mortality endpoints were not measured.

SMILES	outcome	AC50
NC(=O)C(F)(F)C(F)(F)C(F)(F)F	inactive	–
OCC(F)(F)C(F)(F)C(F)(F)C(F)(F)C(F)(F)C(F)(F)C(F)(F)C(F)(F)CO	–	19.6 µM (active)
OCC(F)(F)C(F)(F)C(F)(F)C(F)(F)C(F)(F)C(F)(F)CO	inactive	–
NS(=O)(=O)C(F)(F)C(F)(F)C(F)(F)C(F)(F)C(F)(F)C(F)(F)F	–	11.1 µM (active)
NC(=O)C(F)(F)C(F)(F)C(F)(F)C(F)(F)C(F)(F)C(F)(F)C(F)(F)F	–	41.3 µM (active)
NC(O)(C(F)(F)F)C(F)(F)F	inactive	–
FC(F)(F)C(F)(F)C(F)(F)C(F)(F)C(F)(F)C(F)(F)C(F)(F)CCI	inactive	–
OCC(F)(F)C(F)(F)C(F)(F)CO	inactive	–
OCC(O)CC(F)(F)C(F)(F)C(F)(F)C(F)(F)C(F)(F)C(F)(F)C(F)(F)C(F)(F)F (configuration not stated)	inactive	–
O=S(=O)(Cl)C(F)(F)C(F)(F)C(F)(F)C(F)(F)C(F)(F)C(F)(F)C(F)(F)C(F)(F)F	inactive	–
OC(O)C(F)(F)C(F)(F)F	inactive	–
O=S(=O)(O)CCC(F)(F)C(F)(F)C(F)(F)C(F)(F)F	inactive	–
O=C(O)CCC(F)(F)C(F)(F)C(F)(F)F	inactive	–
O=C(O)C(F)(F)C(F)(F)C(F)(F)OC(F)(F)F	inactive	–
OCCCC(F)(F)C(F)(F)C(F)(F)C(F)(F)C(F)(F)C(F)(F)C(F)(F)C(F)(F)F	inactive	–
CNS(=O)(=O)C(F)(F)C(F)(F)C(F)(F)C(F)(F)C(F)(F)C(F)(F)C(F)(F)C(F)(F)F	–	56.9 µM (active)
OCC(O)CC(F)(F)C(F)(F)C(F)(F)C(F)(F)F (configuration not stated)	inactive	–
FC(F)(F)C(F)(F)C(F)(F)C(F)(F)C(F)(F)C(F)(F)CC[Si](Cl)(Cl)Cl	inactive	–
NC(=O)C(F)(F)C(F)(F)C(F)(F)C(F)(F)C(N)=O	inactive	–

SMILES	outcome	AC50
C[Si](Cl)(Cl)CCC(F)(F)C(F)(F)C(F)(F)C(F)(F)C(F)(F)C(F)(F)F	inactive	–
C=CC(=O)OCC(F)(F)C(F)(F)C(F)(F)COC(=O)C=C	–	16.3 µM (active)
CCN(CCO)S(=O)(=O)C(F)(F)C(F)(F)C(F)(F)C(F)(F)C(F)(F)C(F)(F)C(F)(F)C(F)(F)F	inactive	–
C=CC(=O)OCC(F)(F)C(F)(F)C(F)(F)C(F)(F)C(F)(F)C(F)(F)C(F)(F)C(F)F	inactive	–
COC(F)(C(F)F)C(F)(F)F (configuration not stated)	inactive	–
O=C(F)C1(F)C(F)(F)C(F)(F)C(F)(F)C(F)(F)C1(F)F	inactive	–
CCOC(=O)CC(=O)C(F)(F)C(F)(F)F	inactive	–
O=S(=O)(OCC(F)(F)F)C(F)(F)C(F)(F)C(F)(F)C(F)(F)F	inactive	–
O=C(O)CCC(F)(F)C(F)(F)C(F)(F)C(F)(F)C(F)(F)C(F)(F)C(F)(F)F	inactive	–
O=C(O)C(F)(F)C(F)(F)C(F)(F)C(=O)O	inactive	–
O=S(=O)(O)CCC(F)(F)C(F)(F)C(F)(F)C(F)(F)C(F)(F)C(F)(F)C(F)(F)C(F)(F)F	–	64.2 µM (active)
FC(F)(F)C(F)(F)C(F)(F)CC1CO1 (configuration not stated)	inactive	–
C=CC(=O)OCCC(F)(F)C(F)(F)C(F)(F)C(F)(F)F	inactive	–
NC(=O)C(F)(F)C(F)(F)C(F)(F)C(F)F	inactive	–
CN(C(=O)C(F)(F)C(F)(F)C(F)(F)F)[Si](C)(C)C	inactive	–
CO[Si](C)(CCC(F)(F)C(F)(F)C(F)(F)C(F)(F)C(F)(F)C(F)(F)F)OC	inactive	–
OCCCCC(F)(F)C(F)(F)C(F)(F)C(F)(F)F	inactive	–
O=C(O)C(F)(F)C(F)(F)C(F)(F)OC(F)(C(F)(F)F)C(F)(F)F	inactive	–
